{"source": "PubChem BioAssay AID492956", "about": "(The Scripps Research Institute Molecular Screening Center, 2010)", "note": "About 3,300 (0.97%) of roughly 340,000 compounds were called active.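 How the source made its calls: active means inhibition above the mean over all tested compounds plus 3 SD (cut at about 30% in these data); inactive means the rest.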 The sample as a whole holds a higher share of actives than the screen did. Non-standard residues stand in square brackets, D forms with d. Residues, ends and D or L forms follow the SMILES beside them. ξ: configuration not given here. *: point of attachment. Cbz = O=C(OCc1ccccc1)*; ξL = CC(C)CC(N)C(=O)O; ξP = O=C(O)C1CCCN1", "data": [{"molecular_target": "Platelet-activating factor acetylhydrolase 2, cytoplasmic (Homo sapiens) (UniProt Q99487)", "experiment": "PAFAH2 enzyme inhibitors, primary screen, biochemical, fluorescence polarization, human (AID 492956);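 further: inhibitors block probe labeling of enzyme so polarization drops; 0% = enzyme with DMSO and 100% = wells lacking PAFAH2 protein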", "details": "recombinant PAFAH2, FP-rhodamine activity probe, at 3.39 µM, hits give high values", "values": [{"molecule": "O=C(COC(=O)/C=C/c1ccc(S(=O)(=O)N2CCCCCC2)cc1)NCc1ccccc1Cl", "inhibition": "33.9% (active)"}, {"molecule": "CN(C)S(=O)(=O)c1ccc(NC(=O)COC(=O)Cn2[nH]c(=O)c3ccccc3c2=O)cc1", "inhibition": "1.37% (inactive)"}, {"molecule": "C/C(=N\\OCC(=O)Nc1ccc(Br)cc1)c1cccs1", "inhibition": "-0.72% (inactive)"}, {"molecule": "Cc1ccc(C(=O)OCC(=O)N2CCCCCC2)cc1S(=O)(=O)N1CCOCC1", "inhibition": "10.7% (inactive)"}, {"molecule": "O=C(CNC(=O)c1ccc(Cl)cc1Cl)NCC(=O)Nc1ccccc1N1CCOCC1", "inhibition": "7.59% (inactive)"}, {"molecule": "O=C1N(c2ccccc2)C(=Nc2ccccc2)SC12CC2", "inhibition": "-1.71% (inactive)"}, {"molecule": "C=CCn1c(=S)[nH]c2scc(-c3ccco3)c2c1=O", "inhibition": "38.7% (active)"}, {"molecule": "CCOc1ccc(/C=N/OCC(=O)NCc2cccs2)cc1", "inhibition": "4.81% (inactive)"}, {"molecule": "O=C(OCC(=O)c1cccs1)c1ccc([N+](=O)[O-])o1", "inhibition": "-2.46% (inactive)"}, {"molecule": "CN1C(=O)[C@H]2[C@@H](/C=C/c3ccccc3)N3C(=O)CN(Cc4ccc(-c5ccccc5)cc4)C(=O)[C@@]3(C)[C@H]2C1=O", "inhibition": "6.34% (inactive)"}, {"molecule": "CC(=O)Nc1cccc(C(=O)OCC(=O)Nc2nnc(-c3ccccc3)o2)c1", "inhibition": "4.32% (inactive)"}, {"molecule": "CCN(C(=O)COC(=O)c1cc(NS(=O)(=O)c2ccc(Cl)c([N+](=O)[O-])c2)ccc1O)C1CCCCC1", "inhibition": "14.6% (inactive)"}, {"molecule": "COc1cnn(-c2ccc([N+](=O)[O-])cc2)c(=O)c1Cl", "inhibition": "5.97% (inactive)"}, {"molecule": "O=C(CSC1=Nc2ccccc2C2=NC(c3ccccc3)C(=O)N12)NCC1CCCO1", "note": "(configuration not stated)", "inhibition": "7.84% (inactive)"}, {"molecule": "COc1ccc(CN2CC[C@H]3C=CC[C@@H](C(=O)N4CCOCC4)[C@H]3C2=O)cc1OC", "inhibition": "-0.91% (inactive)"}, {"molecule": "CCOC(=O)c1cccc(NC(=O)CCn2nnc3ccccc32)c1", "inhibition": "-12.2% (inactive)"}, {"molecule": "COC(=O)Nc1nc2ccc(Sc3ccccc3)cc2[nH]1", "inhibition": "-5.35% (inactive)"}, {"molecule": "Cn1c2c(c(=O)n(C)c1=O)CN(Cc1ccco1)CN2", "inhibition": "-2.71% (inactive)"}, {"molecule": "CCOc1ccccc1NS(=O)(=O)c1cc2c3c(c1)C(C)C(=O)N3CCC2", "note": "(configuration not stated)", "inhibition": "6.38% (inactive)"}, {"molecule": "O=c1[nH]c(/C=C/c2cccc(Br)c2)nc2ccccc12", "inhibition": "6.48% (inactive)"}, {"molecule": "O=C(COC(=O)CCc1c[nH]c(=O)[nH]1)Nc1ccccc1Cl", "inhibition": "1.19% (inactive)"}, {"molecule": "Cc1c(C)c2c(OCC(=O)N[C@@H](C(=O)O)c3ccccc3)cc3c(c2oc1=O)CCC(C)(C)O3", "inhibition": "90.8% (active)"}, {"molecule": "CCOC(=O)C1=C(c2ccccc2)O/C(=C(/C(=O)OC)C(F)(F)F)S1", "inhibition": "1.19% (inactive)"}, {"molecule": "O=C(Nc1nc(-c2ccco2)c(-c2ccco2)s1)c1ccco1", "inhibition": "22.9% (inactive)"}, {"molecule": "CC(C)CC(NC(=O)C1CCCN1C(=O)[C@@H](C)NC(=O)OCc1ccccc1)C(=O)NCC(N)=O", "note": "(some centres not stated) (Cbz-[dA][ξP][ξL]G-NH2)", "inhibition": "3.95% (inactive)"}, {"molecule": "O=C(COC(=O)Cc1ccc([N+](=O)[O-])cc1)NC1CCCCCC1", "inhibition": "2.56% (inactive)"}, {"molecule": "O=C(COC(=O)c1cc([N+](=O)[O-])ccc1NCc1ccccc1)NC1CCCCC1", "inhibition": "9.35% (inactive)"}, {"molecule": "Cc1ccc(NC(=O)COC(=O)C2CC2)cc1S(=O)(=O)N1CCOCC1", "inhibition": "77.5% (active)"}, {"molecule": "O=C(CO/N=C/c1ccccc1OC(F)F)NC1CCCC1", "inhibition": "4.52% (inactive)"}, {"molecule": "COCCNC(=O)CN1C(=O)CSc2ncccc21", "inhibition": "3.18% (inactive)"}, {"molecule": "Nc1ccc2nc3c(=O)[nH]c(=S)[nH]c3nc2c1", "inhibition": "58.3% (active)"}, {"molecule": "O=C(COC(=O)CC1CC2CCC1C2)NC(=O)NC1CCCC1", "note": "(configuration not stated)", "inhibition": "1.25% (inactive)"}, {"molecule": "COc1cc(C(=O)OCC(=O)NC(C)CCc2ccccc2)cc(OC)c1OC", "note": "(configuration not stated)", "inhibition": "5.21% (inactive)"}, {"molecule": "Cc1cc(C)c(C#N)c(Nc2cccc(Br)c2)n1", "inhibition": "-4.25% (inactive)"}, {"molecule": "O=C(Nc1ccc(F)cc1)c1cccnc1N1CCOCC1", "inhibition": "-2.86% (inactive)"}, {"molecule": "Cc1c(Cl)cnc(NC(=O)COC(=O)C2CCCC2)c1Cl", "inhibition": "37.6% (active)"}, {"molecule": "CC(C)COC(=O)n1c(=O)oc2ccc(S(=O)(=O)N3CCCCC3)cc21", "inhibition": "67.9% (active)"}, {"molecule": "CCn1ncc(Br)c1C(=O)Nc1cc(C)ccc1F", "inhibition": "4.13% (inactive)"}, {"molecule": "CC1=NNC(=O)C1Cc1c(Cl)cccc1Cl", "note": "(configuration not stated)", "inhibition": "5.21% (inactive)"}, {"molecule": "CN(C)S(=O)(=O)c1cccc(NC(=O)COC(=O)/C=C/c2cccs2)c1", "inhibition": "72.2% (active)"}, {"molecule": "COC(=O)c1sc(-c2ccc(C(C)(C)C)cc2)cc1NC(=O)/C=C/C(=O)O", "inhibition": "-3.2% (inactive)"}, {"molecule": "CN(CC(=O)Nc1ccc(OC(F)F)cc1)S(=O)(=O)/C=C/c1ccccc1", "inhibition": "3.38% (inactive)"}, {"molecule": "NC(=O)CSC1=Nc2ccccc2C2=NC(CCC(=O)NCc3ccc(F)cc3)C(=O)N12", "note": "(configuration not stated)", "inhibition": "1.37% (inactive)"}, {"molecule": "Cc1cc(C)c2nc(NC(=O)C3CCCO3)sc2c1", "note": "(configuration not stated)", "inhibition": "-3.31% (inactive)"}, {"molecule": "CCCCN(C(=O)/C=C/c1ccco1)c1c(N)n(CC(C)C)c(=O)[nH]c1=O", "inhibition": "-7.37% (inactive)"}, {"molecule": "Cc1cccc(C(=O)OCC(=O)NCC(C)C)c1O", "inhibition": "3.36% (inactive)"}, {"molecule": "O=C(N/N=C/c1cc([N+](=O)[O-])ccc1O)/C(=C\\c1cccs1)NC(=O)c1ccccc1", "inhibition": "-3.54% (inactive)"}, {"molecule": "CCCCCC(=O)N1CCN(S(=O)(=O)c2ccc3c(c2)OCCCO3)CC1", "inhibition": "6.58% (inactive)"}, {"molecule": "Nn1c(SCC(=O)NC2CCCC2)nnc1-c1ccccc1F", "inhibition": "3.8% (inactive)"}, {"molecule": "Cc1noc(/C=C/c2ccco2)c1S(=O)(=O)N1CCC(C(=O)N2CCc3ccccc32)CC1", "inhibition": "-7.75% (inactive)"}, {"molecule": "O=C(COC(=O)/C=C/c1cccc(Cl)c1)NCc1cccs1", "inhibition": "37% (active)"}, {"molecule": "O=C(CCN1CCN(C/C=C/c2ccccc2)CC1)Nc1cccc(F)c1", "inhibition": "-0.13% (inactive)"}, {"molecule": "Cc1cc(C)cc(NC(=O)CCN2C(=O)c3ccccc3C2=O)c1", "inhibition": "-14% (inactive)"}, {"molecule": "Cc1ccc(/C=C/C(=O)O)cc1S(=O)(=O)N1CCC(Cc2ccccc2)CC1", "inhibition": "2.39% (inactive)"}, {"molecule": "C/C(=N/Nc1nc(-c2ccccc2)c(CC(=O)O)s1)c1ccccc1", "inhibition": "0.51% (inactive)"}, {"molecule": "CCC(C)NC(=O)C1c2ccccc2Oc2ccccc21", "note": "(configuration not stated)", "inhibition": "-4.35% (inactive)"}, {"molecule": "O=C(OCC(=O)N1CCN(C(=O)c2ccco2)CC1)c1ccccc1Cc1ccccc1", "inhibition": "10.9% (inactive)"}]}]}
